From PubChem BioAssay
Integrin act MD – integrin-mediated muscular dystrophy alleviation activation; alpha7betagal myoblasts, beta-gal FDG fluorescence, 48 h; Potency, µM (titrated, usually from 38.3 µM), for the others: at the highest dose activation, actives largely listed as activators; hit rate 0.064% among 350,000; AID 624291;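 further: 100% = response of the positive control SU9516; nearly all actives have a fitted effect of over 60% in size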
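Alpha7betagal+/- myoblasts (passage 13) were plated 16-24 hr, then exposed to compounds (1:260 dilution of DMSO stock) for 48 hours at 37C. After MPER lysis, β-galactosidase reporter activity was read as FDG fluorescence (ex 480/em 540) after 30 minutes.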
MCF10A rerep – DNA re-replication induction in MCF 10a cells; MCF 10A DNA re-replication, Hoechst nuclear intensity, 48 h; Potency, µM (series often up to 46.1 µM), without a hit: at the highest dose activity, positive = re-replication, usual class: activators; hit rate 2.9% among 350,000; AID 624296; further: % of control where 0% means no effect; nearly all actives have a fitted effect of over 50% in size
AT treatment – candidate therapy for ataxia-telangiectasia; Potency, µM (top dose mostly 57.5 µM), for inactives: top-dose activation, most hits filed as activators; hit rate 0.19% among 320,000; AID 485349; F2112 A-T fibroblasts, KAP-1 phosphorylation AlphaLISA; neocarzinostatin DNA damage 30 min before lysis; further: % of control where 0% means no effect; nearly all actives have a fitted effect of over 45% in size
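hTERT-immortalized A-T patient fibroblasts (F2112), 500 cells/well in OPTI-MEM, 1% FBS, got compounds for 60 min, then NCS for 30 min at 37C. Lysates were then assayed for phospho-KAP-1 by AlphaLISA (anti-pKAP1 donor, anti-KAP1 acceptor beads), 6 hr at 25C.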
SW480 rerep – inducers of DNA re-replication in SW480 colon cancer cells | SW480 DNA re-replication, Hoechst DNA content imaging, 48 h | Potency, µM (doses to about 46.1 µM), for the others: top-dose re-replication activation, most hits filed as activators | hit rate 1.8% among 340,000 | AID 624297; further: % of control where 0% means no effect; nearly all actives have a fitted effect of over 55% in size
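Cells (250 per well) received 23 nL compound or DMSO by pin tool and were kept 48 hr at 37 C, 5% CO2. Nuclei were then stained with Hoechst for 40 min and scanned for DNA content.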
Mito fusion yeast – blocks mitochondrial division or promotes mitochondrial fusion | S. cerevisiae fusion-defective mutant growth rescue, CellTiterGlo 48 h | Potency, µM (titrated, usually from 46.1 µM), without a hit: at the top dose growth rescue (activation), hits mostly activators | hit rate 0.23% among 320,000 | AID 485298; further: % of control where 0% means no effect; nearly all actives have a fitted effect of over 45% in size
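Compounds are tested for their ability to restore growth of mitochondrial fusion-defective yeast strains at non-permissive 37C in YPEG medium over 48 hours. Viability is quantified by luciferase luminescence.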
Numbers without * were called inactive; u = inconclusive; x = no result given; [ ] = dose if it differs, or a comment. The list is not random: actives were taken first. Their share in the collection is about 4.2%. The call rests on the fitted dose curve; in most records, active means well fitted activation curve with a large enough effect; inconclusive means small, poorly fitted or top-dose-only effect; inactive means no such curve, though single readings can be large or run the other way. Potency means the concentration at half of the fitted maximal effect.

SMILES	Integrin act MD	MCF10A rerep	AT treatment	SW480 rerep	Mito fusion yeast
COc1ncnc2c1ncn2CCCN1CCN(c2ncccn2)CC1	18%	x	x	x	x
Cc1cccc(C2=NN(c3ccccc3)[C@@H](C(=O)N3CCOC3=O)[C@@H]2c2ccc(F)cc2)c1	8%	u	24%	u	x
COc1ccc(CNC(=O)Cc2csc(Nc3nc(=S)[nH]c4ccccc34)n2)cc1	-21%	3%	9%	-7%	-11%
COc1ccc(C(=O)CSc2nc3nn(-c4ccccc4)c(=O)c-3c3n2CCCCC3)c(OC)c1	10%	x	x	x	x
O=C(CO)N/N=C/c1c2ccccc2cc2ccccc12	14%	25%	1%	3%	4%
Cc1[nH][nH]c(=O)c1C(c1ccc(-c2cccc(C(=O)O)c2)o1)c1c(C)[nH][nH]c1=O	10%	3%	-3%	-15%	3%
COc1cc(NC(=O)COc2ccc(Cl)cc2)ccc1-c1cc2ccccc2oc1=O	32%	7.3µM*	15%	u	-1%
COc1cc(C2CC(c3cccnc3)=NN2c2ccc(F)cc2)cc(OC)c1OC (stereo not drawn)	15%	u	3%	8.2µM*	0%
Cc1cc(C)n(C(=O)C2CCCN2S(=O)(=O)c2ccc(Cl)cc2)n1 (stereo not drawn)	-9%	-3%	-4%	0%	-1%
Cc1cc(Cl)c(S(=O)(=O)Nc2cccc(O)c2)cc1OCC(N)=O	0%	4%	6%	-4%	2%
O=C(Nc1ccccn1)C1CCCN(c2ncnc3c2nc2n3CCCCC2)C1 (stereo not drawn)	-16%	23µM*	-5%	-3%	-3%
COc1ccc2c(c1)c(=O)oc1cc(OCC(=O)NC3CCCCC3)ccc12	-11%	10µM*	-1%	-1%	-22%
CCOC(=O)Cc1cc(=O)[nH]c(/N=C(\N)Nc2ccc(C)c(C)c2)n1	4%	12%	8%	-2%	-2%
COc1ccc(C2NC(=S)NC3=C2N2CCC3CC2)cc1 (stereo not drawn)	4%	1%	2.5µM*	-6%	-8%
C=CCn1c(=NC(=O)c2cc(Cl)sc2Cl)sc2cc(S(N)(=O)=O)ccc21	5%	21µM*	-3%	4%	11%
CCn1nc(C)c(CNC(=O)Nc2ccc3c(c2)OCO3)c1C	-18%	-3%	-1%	-1%	7%
Cc1ccc(-c2ccccc2NC(=O)CS(=O)CC(=O)Nc2ccc(C)c(Cl)c2)o1 (stereo not drawn)	-5%	26µM*	-2%	u	6%
CN1CCN(NC(=O)c2cccc(C(F)(F)F)c2)CC1	-7%	-2%	-4%	5.8µM*	2%
CCSC(=O)N1c2ccc(OC)cc2C=CC1C#N (stereo not drawn)	-31%	1.2µM*	x	u	x
O=c1c(Br)ccc(Br)cc1Br	-53%	u	x	u	x
COCCn1c(SCC(=O)Nc2ccccc2OC)nnc1-c1ccco1	-24%	-2%	16%	-15%	0%
COc1ccc(Br)cc1/C=N/Nc1ccccn1	31%	23µM*	-1%	u	-16%
O=C(O)/C=C/C(=O)c1c(-c2ccccc2)[nH]c2ccccc12	13%	21µM*	5%	u	-1%
Cc1ccc(NC(=O)/C=C/c2ccc([N+](=O)[O-])s2)c(C)c1	-53%	1.6µM*	-9%	4.6µM*	7%
CCOc1ccccc1CNC(=O)Cn1ccc2cc(S(=O)(=O)N3CCC(C)CC3)ccc21	-8%	u	7%	-15%	4%
SMILES	Integrin act MD	MCF10A rerep	AT treatment	SW480 rerep	Mito fusion yeast
FC(F)(F)c1nnc(-c2ccccc2)nc1Oc1ccc(Cl)cc1Cl	9%	3.3µM*	10%	-4%	1%
NS(=O)(=O)c1ccc(N2N=C(c3ccccc3)CC2c2cccc(F)c2)cc1 (stereo not drawn)	-23%	2.6µM*	40µM*	4.1µM*	-9%
Cn1c(=O)[nH]c(=O)c2c1nc(N1CCN(CCO)CC1)n2Cc1ccccc1Cl	-7%	0.65µM*	6%	-16%	4%
COc1ccc(CC(=O)N2N=C(c3ccncc3)CC2(O)C(F)(F)F)cc1 (stereo not drawn)	-40%	u	3%	18µM*	6%
COc1cc(/C=N/NC(N)=S)ccc1OCC(=O)Nc1ccc(C)c(C)c1	1%	15µM*	x	u	9%
COc1ccccc1-n1c(N)c(C(=O)NCC2CCCO2)c2nc3ccccc3nc21 (stereo not drawn)	8%	u	16%	11µM*	-12%
O=C1COc2ccc(S(=O)(=O)N3CCC(C(=O)NCc4ccccc4)CC3)cc2N1	23%	2%	1%	-11%	1%
CC1CCCN(c2ccc(C(=O)Nc3ccc4c(c3)OCO4)cc2[N+](=O)[O-])C1 (stereo not drawn)	1%	6%	-3%	-4%	18µM*
CCC(C)(C)NC(=O)C(c1cccn1C)N(Cc1ccc(OC)cc1)C(=O)Cn1nnc2ccccc21 (stereo not drawn)	-40%	1%	-3%	u	11%
COc1ccc(NC(=O)Nc2ccc3c(c2)C(=O)N([C@H](C)CO)C[C@@H](C)[C@@H](CN(C)C(=O)C2CCCCC2)OCCCC[C@H](C)O3)cc1	22%	x	x	x	x
CCOc1ccccc1N1CCN(CC(=O)Nc2nc(C)c(C(=O)N(C)C)s2)CC1	20%	1%	3%	-2%	1%
N#Cc1sc2nc(-c3ccccc3)cc(C(F)(F)F)c2c1N	10%	4%	4%	2.9µM*	-18%
CCOC(=O)/C=C/C(=O)Nc1ccc(S(=O)(=O)Nc2c(C)cc(C)cc2C)cc1	-45%	16µM*	5%	u	-10%
Cc1nc(-c2ccc3c(c2)OCCO3)cs1	2%	-1%	7%	-9%	0%
CCN(CC)CCCC(C)NC(=O)c1c(NC(=O)c2ccccc2)sc2c1CCCC2 (stereo not drawn)	-12%	4.6µM*	8%	u	-10%
CCO[C@@H]1OC(C(=O)NCc2nc3ccccc3[nH]2)=C[C@H](C2CC2)[C@H]1CCCO	-29%	u	-23%	u	-2%
O=C(Nc1ccc(Cl)cn1)c1cccc(F)c1	-14%	13µM*	7%	10µM*	3%
O=C(NCCCc1ccccc1)c1cccc(NC(=O)C2CCCC2)c1	5%	u	x	3%	x
CCc1nnc(NC(=O)CCS(=O)(=O)c2ccccc2)s1	-36%	15µM*	-3%	18µM*	-8%
COc1ccc(CCNC(=O)c2nn(C)c3c2CS(=O)(=O)c2ccccc2-3)cc1OC	4.5µM*	u	2%	23µM*	-4%
CCCCCCCCCCCCCCCC[n+]1cccc2ccccc21	u	18µM*	-1%	u	-17%
CCCN(CC(=O)Nc1ccc(F)c(F)c1F)C(=O)C1CC(=O)N(Cc2ccccc2)C1 (stereo not drawn)	-19%	-1%	-3%	-3%	-5%
COc1cc(-c2nc(CN3CCN(C(=O)c4ccco4)CC3)c(C)o2)ccc1F	11%	2%	27%	-2%	-7%
